TTR transcr act: TTR transcription activation, primary screen; SH-SY5Y TTR promoter Gaussia luciferase, luminescence; 100% = recombinant luciferase protein wells; AID 1117267; 92,000 tested, 1.3% active; activation, % at 16.7 µM;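 active means activation above the mean of all tested compounds plus 3 SD, cut at about 9.5% in these data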;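 further: cells exposed to compounds for one day before reading; 0% = median of all test compound wells on the plate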
TTR inh HuH7: counter-screen for TTR activators: TTR transcription inhibitors in HuH7 cells. 1,100 tested, 4% active. AID 1117279. inhibition, % at 16.7 µM. shares compounds with TTR transcr act. HuH7 TTR promoter-Gaussia luciferase reporter, luminescence;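 active means average inhibition above the solvent-only control wells' mean plus 3 SD, cut at about 15% in these data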;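 further: 0% = cells with DMSO only and 100% = cells with inhibitor control FD; inhibitors lower well luminescence so higher value means more inhibition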
TTR up confirm: confirmation of human transthyretin transcription activators; 1,100 tested, under 10 active; shares compounds with TTR transcr act; SHSY5Y TTR promoter Gaussia luciferase, luminescence; 100% = purified Lucia enzyme wells, no cells; activation, % at 16.7 µM;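 active means mean activation above a set limit taken from the earlier primary screen, cut at about 11% in these data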;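 further: 0% = DMSO-treated cells and 100% = recombinant Lucia luciferase without cells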
Starred values were filed as active, the others as inactive; ! = not active in a repeat. Shown is part of a subset that was picked to be rich in hits.

SMILES	TTR transcr act	others
COc1ccccc1C1=NOC(Cn2c(NCC3CCCO3)nc3c2c(=O)n(C)c(=O)n3C)C1 (stereo not given)	0.5
Cc1ccc2sc(C)cc(=O)c2c1	1.1
Cc1ccccc1OCC(=O)OCC(=O)N1CCc2ccccc21	-1.6
Cc1ccc(C)c(NC(=O)Cn2cnc3c(oc4ccccc43)c2=O)c1	0.7
Cc1c(N(C)C(=O)C23CC4CC(CC(C4)C2)C3)c(=O)n(-c2ccccc2)n1C	-1.2
COc1cc(C)nc(N2CCCC(C(=O)Nc3cccc(Cl)c3Cl)C2)n1 (stereo not given)	-2.2
CCCC[C@H](C(=O)N(C)c1cccc(OC)c1)[C@@H](O)c1ccc(C(C)=O)cc1	-0.8
CCOc1ccc(NC(=O)Nc2ccc(Br)cn2)cc1	2.4
CCCCn1c(N)c(N(CC(C)C)C(=O)CN2C(=O)NC3(CC(C)CC(C)(C)C3)C2=O)c(=O)[nH]c1=O (stereo not given)	10.7*	TTR inh HuH7=-3.0;TTR up confirm=-0.5
O=C(NNC(=O)C1CCCCC1)c1cnccn1	12.5*	TTR inh HuH7=-8.6;TTR up confirm=0.1
COc1ccc(N(CC(=O)Nc2c(C)n(C)n(-c3ccccc3)c2=O)S(=O)(=O)c2ccccc2)cc1OC	11.6*	TTR inh HuH7=-4.0;TTR up confirm=0.7
Cc1cc(C)cc(NC(=O)O[C@@H]2CC[C@@]34CCCN3C(=O)CCC[C@H]4C2)c1	-1.5
CCOC(=O)C1(C(=O)OCC)Cc2c([nH]c3ccccc23)[C@]2(N1)C(=O)N(C)c1ccc(Br)cc12	-3.3
COc1cccc(CC2(CO)CCCN(Cc3cc4ccccc4[nH]3)C2)c1 (stereo not given)	-0.2
O=[N+]([O-])c1ccccc1OCc1nc(-c2cccs2)no1	11.8*	TTR inh HuH7=-9.2;TTR up confirm=0.5
O=C(Nc1ccccc1N1CCCCC1)c1cnccn1	2.0
CC(C)(C)c1cc(C(=O)CCN2CCOCC2)cc(C(C)(C)C)c1O	-3.5
CCCCCCCCCCCCC(=O)CCCCC(=O)O	-1.0
O=S(=O)(NCCNc1nccc(C(F)(F)F)n1)c1ccccc1	9.8*	TTR inh HuH7=-13.4;TTR up confirm=0.6
CN(C)CC#Cc1cncc(C(=O)NNC(=O)Nc2ccc(Cl)cc2)c1	10.1*	TTR inh HuH7=-13.6;TTR up confirm=1.7
COC(=O)C(CCSC)NC(=O)C(NC(=O)C1CCC(C)CC1)C(C)C (stereo not given)	-2.4
CCC[C@H]1[C@@H](NCc2ccccc2)CC[C@@]23CCCN2C(=O)CCC[C@@H]13	0.4
O=C1CCCC/C1=C/Nc1cccc(C(F)(F)F)c1	0.1
CC1CCC2(CC1)CCC2NCc1ccc(Cl)cc1 (stereo not given)	-0.5
CC(C)(C)S(=O)(=O)N1C[C@@H]2CC/C=C\C/C(c3ccccc3)=C\2[C@H]1CCO	-1.0
SMILES	TTR transcr act	others
Fc1ccc(Cn2ccc3ccc(-c4ccc5ccn(Cc6ccc(F)cc6)c5c4)cc32)cc1	7.8
CN(C)c1ccc(/C=N/N2CCN(Cc3ccccc3Cl)CC2)cc1	-1.4
COC(=O)C[C@@H]1CC[C@@H]2[C@@H](COc3ccc(NC(=O)Nc4ccc(F)cc4)cc3C(=O)N2C)O1	-1.7
CCCCNC(=O)C1(C)CCC(=O)N1CC(F)(F)F (stereo not given)	-0.1
CCCN=C1N(C)C[C@@H]2[C@@H]3C(=O)N(C)C(=O)[C@@H]3[C@](C)(C(=O)OC)N12	0.2
CC(C)(N[C@@H](Cc1ccccc1)C(=O)NCCc1c[nH]c2ccccc12)C(=O)NC1CCCCC1	-0.4
O=C(N[C@@H](Cc1ccccc1)C(=O)NCP(=O)(O)OC(Cc1ccccc1)C(=O)O)OCc1ccccc1 (stereo not given in full)	0.5
COc1cc(C(=O)NCCCn2ccnc2)cc(OC)c1OC	-0.6
O=C(O)CC1(C(=O)O)CCCC1	-1.8
CCN1CCN(Cc2ccc(NC(=O)c3ccc(C)c(NC(=O)c4cc(-c5ccc(Br)cc5)n[nH]4)c3)cc2C(F)(F)F)CC1	-3.7
CN(C)[C@@H]1CCN(c2cccc3c2S(=O)(=O)N(C2CC2)CCCO3)C1	0.2
O=C(Nc1cccc(C(F)(F)F)c1)OC1CC2CC1[C@H]1CCCCN1[C@H]2Cc1ccccc1 (stereo not given in full)	4.2
O=C(N[C@@H]1CC[C@H]2SC[C@H](C(=O)O)N2C1=O)OCC1c2ccccc2-c2ccccc21	-5.3
CCCCn1c(N)c(N(CC(C)C)C(=O)C2CC(=O)N(c3ccc(C)cc3)C2)c(=O)[nH]c1=O (stereo not given)	0.4
C=CCn1c(=O)c2c(nc3n2CC(C)CN3Cc2ccccc2)n(C)c1=O (stereo not given)	11.0*	TTR inh HuH7=15.5*;TTR up confirm=-1.2
COC(=O)[C@]12C[C@H](CC(=O)N3CCN(C(=O)C4CC4)CC3)C(=O)N(Cc3cccc4ccccc34)C1=C[C@H](C1CCCC1)O[C@@H]2C	-1.5
Oc1cccc(C(Nc2nccs2)c2ccc3cccnc3c2O)c1 (stereo not given)	-0.6
CN(C)[C@@H]1CCN(c2ccc3c(c2)OCCCN(C2CC2)S3(=O)=O)C1	0.4
COc1ccc(-n2cc(COC(=O)NCCc3ccccc3)nn2)cc1	11.0*	TTR inh HuH7=-7.8;TTR up confirm=-0.5
Cc1cccc([C@@H]2[C@@H]3C(=O)N(Cc4ccccc4)C(=O)[C@@H]3[C@]3(Cc4ccccc4)C(=O)N(c4cccc(Cl)c4)C(=O)N23)c1	-1.5
NS(=O)(=O)c1ccc(Cc2ncc(C(F)(F)F)cc2Cl)s1	1.2
O=C(CN(c1ccc(Cl)c(C(F)(F)F)c1)S(=O)(=O)c1ccccc1)N/N=C/c1cccc2c1OCCO2	10.2*	TTR inh HuH7=0.3;TTR up confirm=-1.2
COc1cc(/C=N/NC(=O)COc2c(C)cc([N+](=O)[O-])cc2C)ccc1OC(=O)c1ccccc1Br	15.0*	TTR inh HuH7=14.2;TTR up confirm=-2.1
CCOc1ccc(CCNC(=O)c2cc(-c3ccccc3)c(N3CCOCC3)s2)cc1OC	-0.9
O=C1N2CCc3ccccc3C2CS(=O)(=O)N1Cc1ccc(F)cc1 (stereo not given)	1.5
SMILES	TTR transcr act	others
c1ccc(CNc2nc3ccccc3[nH]2)cc1	9.9*	TTR inh HuH7=-4.3;TTR up confirm=0.7
Nc1[nH]c(C(=O)c2ccccc2)c(-c2ccc(Cl)cc2Cl)c1C(=O)NCCC1=CCCCC1	4.7
COC(=O)C1CN(CCO)CCS(=O)(=O)N1Cc1cn(Cc2ccccc2Br)nn1 (stereo not given)	4.4
CCOc1ccccc1C(C(=O)NC1CCCC1)N(C(=O)c1csnn1)C1CC1 (stereo not given)	0.0
O=C1CCCN2N=C(SCC(=O)Nc3nccs3)SC2=N1	-0.6
COc1ccc(NC(=O)CCCC(=O)O)cc1Cl	-0.3
CCCCN1CC[C@@H](C)Oc2cc(Br)ccc2S1(=O)=O	-1.4
Cc1noc(C)c1NC(=O)Nc1ccc2c(c1)C(=O)N([C@H](C)CO)C[C@H](C)[C@@H](CN(C)S(=O)(=O)c1ccc(F)cc1)O2	6.9
CCCc1nc2cc(C)c(Br)c(C)n2c1CC1CCCCC1	-1.6
CCCN(CCC)Cc1cc(=O)oc2cc(C)c(C)cc12	-1.5
O=C(Nc1ccc2c(c1)C(=O)NC2=O)c1ccc2ncsc2c1	-2.1
O=C(O)CCc1ccc(-c2ccccc2)n1NC(=O)c1ccco1	21.6*	TTR inh HuH7=-18.7;TTR up confirm=0.4
CCN1CCN(C(CCc2ccccc2)C(=O)NC2CCCCC2)CC1 (stereo not given)	2.1
COc1cccc(NC(=O)C2C3C=CC(C3)C2C(=O)O)c1 (stereo not given)	-1.5
Cc1ccc(NC(=O)OC(C)N2CCCCC2)cc1NC(=O)OC(C)N1CCCCC1 (stereo not given)	0.7
COc1ccc(CN(C)CCCn2ccc(N)nc2=O)cc1OC	-0.1
S=c1[nH]nc(CSc2nc3ccccc3s2)o1	14.5*	TTR inh HuH7=-10.2;TTR up confirm=-0.7
COC(=O)[C@]1(CC(C)C)N[C@H](c2ccc(-c3ccc(F)cc3)c(OC)c2)[C@@H]2C(=O)N(C)C(=O)[C@@H]21	12.6*	TTR inh HuH7=-10.6;TTR up confirm=0.2
O=C(Nc1ccc(C(O)(C(F)(F)F)C(F)(F)F)cc1)c1ccccc1C(F)(F)F	6.4
C=C(C)CSc1nnc(CCCCCNC(=O)OC(C)(C)C)o1	0.4
Cc1cccc(OCC(=O)NNC(=O)CCc2ccccc2)c1	-0.2
COc1ccc(C(=O)CSc2ncnc3nc[nH]c23)cc1	-1.0

High-throughput results from PubChem.
